System: LXRb homodimer (NR concentration 270 nM)
Assay: PBM binding z-score (relative to random genomic background probes); higher = stronger binding; sequences stand for … in GC…GCGATTGACAGCGTAGAATGAAGG
Procedure, shortened: (§1)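 Scanned fluorescence from custom Agilent 4×180K protein-binding microarrays was regression-normalized. Binding z-scores use random background probes as reference. Ligand-free nuclear receptor dimers were incubated on the arrays for 1 h and detected with antibodies against each partner (one per run).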

| Sequence | PBM binding z-score |
| --- | --- |
| CGAACTAGGTCACCAGGACAGTAAAGAGGTTGGA | 0.13 |
| ATATGTAGGATATCGGGTCATTCAGTTTGCGCAT | 0.577 |
| ATACGTAGGTTACATCCGGGTCATTCAGGCTATG | 0.366 |
| ATATGGAGGTTAGGGTCATTCAGAAAGTAGGGAA | 2.02 |
| ATATGTAGGTTAGGGTCATTCACAAAGTAGGGAA | 1.64 |
| TAGCCTAGGTCATTCAGGGGGCAGTATAGAAAGC | 11 |
| CGAGCTAGGTCACCAGGACAGTGAAGAGGTTGGA | -0.77 |
| CGAACTAGGCCAAAGGACAGTGAAAGGCGACGTA | -1.2 |
| CGAACTAGGTCACCACGACAGTGAAGAGGTTGGA | -0.171 |
| CGTCCAAGGTCAATGCAAGGTCAGTGAAAGCATT | 1.06 |
| CGAACCAGGTCACCAGGACAGTGAAGAGGTTGGA | -0.432 |
| CCTAGTTGGTCAAGGTAACACACGCTATAGGTAC | 0.295 |
| ATATGTAGGTTACATCCGAGTCATTCAGGCTATG | 0.682 |
| ATATGAAGGTTATCGGGTCATTCAGTTTGCGCAT | 0.891 |
| ATATGTAGGTTACATCGGGGTCATTCAGGCTATG | 1.46 |
| CTCGAAAGGTCGGTTGAGGTGAGTAAACGGATAA | -0.228 |
| CGAACTAGGTAAAAGGACAGTGAAAGGCGACGTA | -0.583 |
| CGTCAAAGTTCAACTAAGTTAACGTAAAGCACGC | 2.56 |
| ATATGTGGGTTAGGGTCATTCAGAAAGTAGGGAA | 3.87 |
| CCGACGGGGGCAAGGTTACCATAACGCACAGCCA | 3.34 |

| Sequence | PBM binding z-score |
| --- | --- |
| CTCGAAAGGTCGTCCTCAGGTGAGTATACCAAAC | 0.328 |
| ATTTGTAGGTTATCGGGTCATTCAGTTTGCGCAT | 2.31 |
| TCTGCTAGGTCAGGTGGTCAGCTAACGAGCTGCC | 0.161 |
| CGAACTTGGTCACCAGGACAGTGAAGAGGTTGGA | -0.791 |
| CGAACTAGGTGACCAGGACAGTGAAGAGGTTGGA | -0.898 |
| CCTACTGGGCCAAGGTCATTGCTCAGTCAAAGCA | -0.46 |
| CGTCCAAGGTAAGAGAGGTCAGTGAATGCCGAGT | -0.936 |
| CGAACTAGGTCACCAGGACAGAGAAGAGGTTGGA | -0.205 |
| CCTACTGGGCCAAAGGTCAGTGATTCCAATGCTC | -0.252 |
| TGAATGAGGTCAAAGATCAGGGAACGTGGCGTCG | 2.72 |
| CCTTACGGGTCACTCCATGTTATAGCATCGGAGT | 0.251 |
| CGAACTAGGTCACCAGGACAGTGGAGAGGTTGGA | -0.484 |
| CGAATTAGGTCACCAGGACAGTGAAGAGGTTGGA | -0.0787 |
| GATACAGGGTGAAGGCCAGAGTACGCGTATTGAT | -0.925 |
| CGAACTAGGTCATCAGGACAGTGAAGAGGTTGGA | -0.279 |
| AGTCAGAGTTCATCTAGGTAACGTAAGATATGCT | 1.48 |
| CCTACTGGGCCATTCAGAGGTCATTGATCATATG | 0.365 |
| CCTTACGGGTCAAGGTAATAGCACGGGTGGTACG | -0.283 |
| CCTTACGGGTCAAGGTTATCGCACGGGTGGTACG | 0.18 |

System: PPARa:RXRa (NR concentration 270 nM, RXRa partner concentration 90 nM)
Assay: as above
Procedure, shortened: as §1

| Sequence | PBM binding z-score |
| --- | --- |
| CGAACTAGGTCACCAGGACAGTAAAGAGGTTGGA | 5.1 |
| ATATGTAGGATATCGGGTCATTCAGTTTGCGCAT | 3.05 |
| ATACGTAGGTTACATCCGGGTCATTCAGGCTATG | 3.03 |
| ATATGGAGGTTAGGGTCATTCAGAAAGTAGGGAA | 5.63 |
| ATATGTAGGTTAGGGTCATTCACAAAGTAGGGAA | 5.7 |
| TAGCCTAGGTCATTCAGGGGGCAGTATAGAAAGC | 4.6 |
| CGAGCTAGGTCACCAGGACAGTGAAGAGGTTGGA | 3.81 |
| CGAACTAGGCCAAAGGACAGTGAAAGGCGACGTA | 2.97 |
| CGAACTAGGTCACCACGACAGTGAAGAGGTTGGA | 5.18 |
| CGTCCAAGGTCAATGCAAGGTCAGTGAAAGCATT | 5.79 |
| CGAACCAGGTCACCAGGACAGTGAAGAGGTTGGA | 4.96 |
| CCTAGTTGGTCAAGGTAACACACGCTATAGGTAC | 0.749 |
| ATATGTAGGTTACATCCGAGTCATTCAGGCTATG | 3.1 |
| ATATGAAGGTTATCGGGTCATTCAGTTTGCGCAT | 4.1 |
| ATATGTAGGTTACATCGGGGTCATTCAGGCTATG | 5.71 |
| CTCGAAAGGTCGGTTGAGGTGAGTAAACGGATAA | 2.84 |
| CGAACTAGGTAAAAGGACAGTGAAAGGCGACGTA | 3.16 |
| CGTCAAAGTTCAACTAAGTTAACGTAAAGCACGC | 4.99 |
| ATATGTGGGTTAGGGTCATTCAGAAAGTAGGGAA | 5.7 |
| CCGACGGGGGCAAGGTTACCATAACGCACAGCCA | 3.96 |

| Sequence | PBM binding z-score |
| --- | --- |
| CTCGAAAGGTCGTCCTCAGGTGAGTATACCAAAC | 4.54 |
| ATTTGTAGGTTATCGGGTCATTCAGTTTGCGCAT | 4.47 |
| TCTGCTAGGTCAGGTGGTCAGCTAACGAGCTGCC | 1.89 |
| CGAACTTGGTCACCAGGACAGTGAAGAGGTTGGA | 0.239 |
| CGAACTAGGTGACCAGGACAGTGAAGAGGTTGGA | 2.67 |
| CCTACTGGGCCAAGGTCATTGCTCAGTCAAAGCA | 3.63 |
| CGTCCAAGGTAAGAGAGGTCAGTGAATGCCGAGT | 2.53 |
| CGAACTAGGTCACCAGGACAGAGAAGAGGTTGGA | 5.15 |
| CCTACTGGGCCAAAGGTCAGTGATTCCAATGCTC | 6.01 |
| TGAATGAGGTCAAAGATCAGGGAACGTGGCGTCG | 6.45 |
| CCTTACGGGTCACTCCATGTTATAGCATCGGAGT | 4.37 |
| CGAACTAGGTCACCAGGACAGTGGAGAGGTTGGA | 5.13 |
| CGAATTAGGTCACCAGGACAGTGAAGAGGTTGGA | 5.25 |
| GATACAGGGTGAAGGCCAGAGTACGCGTATTGAT | 1.08 |
| CGAACTAGGTCATCAGGACAGTGAAGAGGTTGGA | 5 |
| AGTCAGAGTTCATCTAGGTAACGTAAGATATGCT | 4.64 |
| CCTACTGGGCCATTCAGAGGTCATTGATCATATG | 3.82 |
| CCTTACGGGTCAAGGTAATAGCACGGGTGGTACG | 4.8 |
| CCTTACGGGTCAAGGTTATCGCACGGGTGGTACG | 5.07 |

Reference: the supplement of paper PMC6555819
